Measurements taken from PubChem BioAssay AID1159580 (chemical genetic matrix, 2015).
Values joined by “and” are separate entries in the source; they are usually repeats but may differ in a detail not shown here. Equal entries are not always repeated. Screen size: about 5,500 compounds; about 2,000 (36%) were called active. About 18% were inconclusive and are not listed. Rule as the data show it: active = normalized growth mostly below about 0.91 (no sharp cut-off); inconclusive = no clear call, values can overlap the other calls; inactive = mostly above about 0.92. This is one part of the list.

Test: chemical genetic growth profiling, strain panel (AID 1159580);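 also: tested at 20 µM; growth read once vehicle control cultures reached saturation at 30 °C; 1 = growth at the plate median or of vehicle wells; lower values mean less growth of the strain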
Settings: S. cerevisiae deletion strains, growth OD

Measured: normalized growth

NC(=O)NO
inactive: locus YAL021C, strain ccr4, stronger effect = lower value 1.02 | locus YAL026C, strain drs2, stronger effect = lower value 1.03 | locus YAL030W, strain snc1, stronger effect = lower value 1 | locus YAL040C, strain CLN3, stronger effect = lower value 1.09 | locus YBL061C, strain skt5, stronger effect = lower value 1.04 | locus YBR009C, strain hhf1, stronger effect = lower value 1.01 | locus YBR021W, strain FUR4, stronger effect = lower value 1 | locus YBR023C, strain chs3, stronger effect = lower value 1.02 | locus YBR171W, strain sec66, stronger effect = lower value 1.02 | locus YBR229C, strain ROT2, stronger effect = lower value 0.999 | locus YBR231C, strain swc5, stronger effect = lower value 1.01 | locus YBR279W, strain paf1, stronger effect = lower value 1.03 | locus YCL011C, strain gbp2, stronger effect = lower value 1.02 | locus YCL016C, strain dcc1, stronger effect = lower value 1.02 | locus YCL029C, strain bik1, stronger effect = lower value 1 | locus YCL061C, strain MRC1, stronger effect = lower value 1.01 | locus YCL069W, strain vba3, stronger effect = lower value 1.02 | locus YCR088W, strain abp1, stronger effect = lower value 1.02 | locus YDL005C, strain med2, stronger effect = lower value 1.02 | locus YDL035C, strain GPR1, stronger effect = lower value 1.01 | locus YDL040C, strain nat1, stronger effect = lower value 1.04 | locus YDL074C, strain BRE1, stronger effect = lower value 1.01 | locus YDL101C, strain DUN1, stronger effect = lower value 1 | locus YDL134C, strain PPH21, stronger effect = lower value 1 | locus YDL185W, strain tfp1, stronger effect = lower value 0.994 | locus YDL192W, strain arf1, stronger effect = lower value 1.01 | locus YDR001C, strain nth1, stronger effect = lower value 1.01 | locus YDR069C, strain doa4, stronger effect = lower value 1.02 | locus YDR101C, strain arx1, stronger effect = lower value 0.996 | locus YDR137W, strain rgp1, stronger effect = lower value 1.04 | locus YDR159W, strain sac3, stronger effect = lower value 1.01 | locus YDR162C, strain NBP2, stronger effect = lower value 1.01 | locus YDR195W, strain ref2 0.962 | locus YDR297W, strain sur2, stronger effect = lower value 1.02 | locus YDR318W, strain mcm21, stronger effect = lower value 1 | locus YDR334W, strain swr1, stronger effect = lower value 1.01 | locus YDR335W, strain msn5, stronger effect = lower value 1.02 | locus YDR363W, strain ESC2, stronger effect = lower value 1.01 | locus YDR388W, stronger effect = lower value 0.998 | locus YDR392W, strain spt3, stronger effect = lower value 1.04 | locus YDR502C, strain sam2, stronger effect = lower value 0.989 | locus YEL003W, strain gim4, stronger effect = lower value 1.02 | locus YEL037C, strain rad23, stronger effect = lower value 1.01 | locus YEL061C, strain CIN8 (second series), stronger effect = lower value 1.02 | locus YEL061C, strain CIN8, stronger effect = lower value 1 | locus YER002W, strain NOP16, stronger effect = lower value 0.998 | locus YER015W, strain faa2, stronger effect = lower value 1.01 | locus YER016W, strain bim1, stronger effect = lower value 1.01 | locus YER110C, stronger effect = lower value 0.997 | locus YER111C, strain swi4, stronger effect = lower value 1.03 | locus YER155C, strain BEM2 (second series), stronger effect = lower value 1.01 | locus YER155C, strain BEM2, stronger effect = lower value 0.998 | locus YER167W, strain BCK2, stronger effect = lower value 1 | locus YFR010W, strain ubp6, stronger effect = lower value 1.01 | locus YGL078C, strain dbp3, stronger effect = lower value 0.999 | locus YGL086W, strain mad1, stronger effect = lower value 0.985 | locus YGL167C, strain pmr1, stronger effect = lower value 1.02 | locus YGL173C, strain kem1, stronger effect = lower value 1.02 | locus YGL227W, strain vid30, stronger effect = lower value 1.01 | locus YGL240W, strain doc1, stronger effect = lower value 0.983 | locus YGL248W, strain PDE1, stronger effect = lower value 1 | locus YGL253W, strain hxk2, stronger effect = lower value 1.03 | locus YGR078C, strain PAC10, stronger effect = lower value 1 | locus YGR135W, strain pre9, stronger effect = lower value 0.997 | locus YGR229C, strain SMI1, stronger effect = lower value 0.997 | locus YGR252W, strain gcn5, stronger effect = lower value 0.943 | locus YHR013C, strain ard1, stronger effect = lower value 1.02 | locus YHR027C, strain rpn1, stronger effect = lower value 1.02 | locus YHR030C, strain SLT2, stronger effect = lower value 0.989 and 0.962 | locus YHR079C, strain IRE1 (second series), stronger effect = lower value 1 | locus YHR079C, strain IRE1, stronger effect = lower value 0.981 | locus YHR094C, strain hxt1, stronger effect = lower value 0.997 | locus YHR129C, strain ARP1, stronger effect = lower value 1 | locus YHR142W, strain chs7, stronger effect = lower value 1.04 | locus YHR200W, strain rpn10, stronger effect = lower value 0.992 | locus YIL066C, strain RNR3, stronger effect = lower value 1.01 | locus YIL073C, strain SPO22, stronger effect = lower value 1.03 | locus YIL125W, strain kgd1, stronger effect = lower value 0.989 | locus YIR030C, strain dcg1, stronger effect = lower value 1.01 | locus YJL092W, strain hpr5, stronger effect = lower value 1.02 | locus YJL095W, strain BCK1 (second series), stronger effect = lower value 1 | locus YJL095W, strain BCK1, stronger effect = lower value 1.01 and 0.965 | locus YJL115W, strain asf1, stronger effect = lower value 1.01 | locus YJL129C, strain trk1, stronger effect = lower value 1.03 | locus YJL134W, strain LCB3, stronger effect = lower value 1 | locus YJL154C, strain vps35, stronger effect = lower value 1.03 | locus YJL164C, strain tpk1, stronger effect = lower value 1.01 | locus YJL166W, strain qcr8, stronger effect = lower value 1.03 | locus YJL168C, strain set2, stronger effect = lower value 1 | locus YJL187C, strain SWE1 (second series), stronger effect = lower value 1 | locus YJL187C, strain SWE1, stronger effect = lower value 1.03 | locus YJR043C, strain POL32, stronger effect = lower value 1
